# Structures can show the parent of a compound that is named as a salt. Values without a mark were called inactive.
# Columns and labels:
# Settings in all cases: 20 µM
# [1] = tested on: Haemophilus parainfluenzae; test: growth AUC normalised to DMSO control (fraction of control); higher = less growth inhibition, active = hit call of the paper
# Summary of the method: (§1)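 Pathogens were passaged twice under anaerobic conditions, then inoculated into pre-reduced mGAM plates at a starting OD578 of 0.01, with compound at 20 μM and 1% DMSO, and sealed with breathable membranes. For Haemophilus parainfluenzae, the medium was supplemented with hemin and NAD. OD578 was read every hour for 24 h in three biological replicates. Growth-curve AUC was calculated by the trapezoidal rule up to the exponential-to-stationary transition and normalised to DMSO controls on the same plate.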
# [2] = tested on: Salmonella enterica typhimurium; test: as above
# Summary of the method: as §1
# Shigella flexneri = test: as above
# Summary of the method: as §1
# Vibrio cholerae = test: as above
# Summary of the method: as §1
# [3] = tested on: Yersinia pseudotuberculosis; test: as above
# Summary of the method: as §1
# P. vulgatus RND KO = test: growth AUC normalised to DMSO control (median) (fraction of control); higher = less growth inhibition, active = hit call of the paper
# Summary of the method: (§2)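 For normalised area under the curve, growth curves were truncated at entry into stationary phase, integrated by the trapezoidal rule and divided against vehicle wells on the same plate. The curves came from strains passaged twice overnight without oxygen and then grown in mGAM in 96-well plates at a starting OD578 of 0.01. Each well held an approved-drug library compound at 20 μM with 1% DMSO, and OD578 was read hourly for 24 h in an anaerobic incubator. Values are medians of three biological replicates.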
# P. vulgatus WT = test: as above
# Summary of the method: as §2
# [4] = tested on: S. enterica typhimurium WT; test: as above
# Summary of the method: as §2
# [5] = tested on: S. enterica typhimurium tolC KO; test: as above
# Summary of the method: as §2
# 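Throughout, for growth AUC normalised to DMSO control (median): active when median AUC fell below 0.1.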
Structure (SMILES),growth AUC normalised to DMSO control [1],growth AUC normalised to DMSO control [2],growth AUC normalised to DMSO control (Shigella flexneri),growth AUC normalised to DMSO control (Vibrio cholerae),growth AUC normalised to DMSO control [3],growth AUC normalised to DMSO control (P. vulgatus RND KO),growth AUC normalised to DMSO control (P. vulgatus WT),growth AUC normalised to DMSO control [4],growth AUC normalised to DMSO control [5]
CC(=O)OCC(=O)[C@H]1CC[C@H]2[C@@H]3CC[C@H]4C[C@H](O)CC[C@]4(C)[C@H]3C(=O)C[C@]12C [Alfadolone acetate],1.26,1.01,0.99,0.987,0.992,1.04,1.05,1.01,0.941
CC(C)[N+](C)(CCC(C(N)=O)(c1ccccc1)c1ccccc1)C(C)C [Isopropamide iodide],0.981,0.998,1,1,0.991,0.995,1.02,1,0.993
CC(=O)OC1CN2CCC1CC2 (stereo not given) [Aceclidine hydrochloride],1.02,1,1.01,1.03,0.994,0.994,1.03,1.01,0.999
O=C(CCCN1CCC(n2c(=O)[nH]c3ccccc32)CC1)c1ccc(F)cc1 [Benperidol],1.03,0.981,0.998,0.998,0.975,1.01,1.02,0.993,0.956
C#CCN(C)[C@H](C)Cc1ccccc1 [Selegiline hydrochloride],0.985,1.02,1.05,1.01,1.03,1.03,1.05,1,1.01
CC[N+]1(C)CCCC(OC(=O)C(O)(c2ccccc2)c2ccccc2)C1 (stereo not given) [Pipenzolate bromide],0.996,0.993,0.977,0.998,1.01,1,1.02,1,0.999
NCC(O)c1ccc(O)cc1 (stereo not given) [Octopamine hydrochloride],1.03,1,0.999,1.01,1.02,1.02,1.03,1,1.03
Clc1ccc(C(OCCN2CCCCC2)c2ccccc2)cc1 (stereo not given) [Cloperastine hydrochloride],0.833,0.992,1.03,0.954,1.03,1.01,1,1,0.938
CCn1cc(C(=O)O)c(=O)c2cc3c(cc21)OCO3 [Oxolinic acid],0.0639 (active),0.0132 (active),0.0542 (active),0.0353 (active),0.0367 (active),0.951,0.922,0.0291 (active),0.0105 (active)
N[C@@H]1C[C@H]1c1ccccc1 [Tranylcypromine hydrochloride],1.04,0.999,1,1.01,0.959,1.01,1.05,1.01,1
CCN(CC)C(C)C(=O)c1ccccc1 (stereo not given) [Amfepramone hydrochloride],0.998,0.995,0.982,0.999,1.02,1.01,1.01,1.01,0.988
CNC(=O)Oc1ccc2c(c1)[C@]1(C)CCN(C)[C@@H]1N2C [Eserine hemisulfate salt],0.975,1.01,1.02,1.06,0.97,1.07,1.06,0.999,0.993
CCN(C)C(=O)Oc1cccc([C@H](C)N(C)C)c1 [Rivastigmine],1.13,1.04,1.02,1.11,1.04,1.01,1.03,1.01,1.02
C[C@]12COC(=O)C[C@@H]1CC[C@@H]1[C@@H]2CC[C@@]2(C)[C@H]1CC[C@]2(C)O [Oxandrolone],0.995,1.01,1,1,0.963,1.03,1.05,1.01,0.991
CCCC[N+]1(C)[C@@H]2C[C@@H](OC(=O)[C@H](CO)c3ccccc3)C[C@H]1[C@@H]1O[C@@H]12 (stereo not given in full) [N-Butylscopolammonium bromide],1,1,0.993,1.01,1.02,1,1,1,0.995
CN(C)[C@@H]1C(=O)C(C(N)=O)=C(O)[C@@]2(O)C(=O)C3=C(O)c4c(O)cccc4[C@@](C)(O)[C@H]3[C@H](O)[C@@H]12 [Oxytetracycline dihydrate],0.0523 (active),0.00147 (active),0.015 (active),0.0278 (active),0.0752 (active),0.00913 (active),0.0112 (active),0.0149 (active),0.00753 (active)
C1CCc2nnnn2CC1 [Pentylenetetrazole],1.01,0.978,1.01,1.04,0.976,1.03,1.06,1,0.986
COc1ccc(OC)c(C(O)C(C)N)c1 (stereo not given) [Methoxamine hydrochloride],1,1.01,0.984,1.01,0.991,0.987,0.0385 (active),1.01,0.999
CN(C)C(=O)Oc1ccc[n+](C)c1 [Pyridostigmine iodide],0.994,1,1.03,1.02,0.992,1,1.03,1.01,0.991
COc1cccc(C2(O)CCCCC2CN(C)C)c1 (stereo not given) [Tramadol hydrochloride],0.971,0.98,0.992,0.983,0.994,0.988,0.989,0.986,0.986
CN[C@@H]1C[C@@H](c2ccc(Cl)c(Cl)c2)c2ccccc21 [Indatraline hydrochloride],1.04,1.02,1.05,1,1.02,0.973,1.08,0.996,0.95
CC(C)(C)NCC(O)c1cc(Cl)c(N)c(Cl)c1 (stereo not given) [Clenbuterol hydrochloride],0.984,0.958,0.979,0.992,0.993,0.981,1.01,1,0.992
CCC1(C2=NCCN2)Cc2ccccc2O1 (stereo not given) [Efaroxan hydrochloride],–,–,–,–,–,1.02,1.03,0.997,0.999
CC[C@@]1([C@@H]2O[C@@H]([C@H]3O[C@@](O)(CO)[C@H](C)C[C@@H]3C)C[C@@H]2C)CC[C@H]([C@]2(C)CC[C@]3(C[C@H](O)[C@@H](C)[C@@H]([C@@H](C)[C@@H](OC)[C@H](C)C(=O)O)O3)O2)O1 [Monensin sodium salt],–,–,–,–,–,0.261,0.305,1,0.856
CN1C(=O)COc2c(C(=O)NC3CN4CCC3CC4)cc(Cl)cc21 (stereo not given) [Azasetron hydrochloride],–,–,–,–,–,1.02,1.04,1.01,1.01
CCCCCC[C@H]1C(=O)O[C@H](C)[C@H](NC(=O)c2cccc(NC=O)c2O)C(=O)O[C@@H](C)[C@@H]1OC(=O)CC(C)C [Antimycin A],–,–,–,–,–,1.03,1.05,1.01,1.01
CNC(C)(C)Cc1ccccc1 [Mephentermine hemisulfate],1.09,1.03,1.03,1.06,0.977,1.03,1.08,1,0.994
Nc1ccncc1 [Dalfampridine],–,–,–,–,–,1,1.03,1.02,0.995
CC(C)=CC1C(C(=O)OCc2cccc(Oc3ccccc3)c2)C1(C)C (stereo not given) [Phenothrin],–,–,–,–,–,1.01,1.01,0.998,1.01
Cc1cccc(C)c1NC(=O)CN1CCCC1=O [Nefiracetam],–,–,–,–,–,1.01,1.01,1,1

# Source: the supplement of paper PMC12350171
